The results in this text go back to the supplement of paper PMC11417369.

Whole data set: some 25,000 sequences, median “ln(normalized median fluorescence intensity)” near 9.7, cut for the highest 2% near 11. This excerpt belongs to a sample that is enriched for the highest values.

The test system of this test is PfAP2-HC AP2 domain (GST-tagged). Nature of the test: gcPBM binding intensity (ln(normalized median fluorescence intensity)); higher = stronger DNA binding. In outline: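 Alexa488 anti-GST antibody, scanned at 488 nm, detected GST-tagged P. falciparum DNA-binding domains that had been expressed in E. coli and incubated for 1 h on an Agilent 4 × 180k array. The array carried primer-extended double-stranded 36-bp intergenic genomic probes and negative controls. Binding intensity is the highest Masliner-normalised natural-log median intensity across replicate spots of either orientation of each probe.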
Take “ATATAATGAATTATTAGAAAATAAAATGAATAAAGT [CACACA_negctrl_site690]”: the “gcPBM binding intensity (ln)” value amounted to 9.87.

For the sequence “TATATATATGGACACACACACATATAAATAAATAAA [CACACA_site4406]”, the “gcPBM binding intensity (ln)” value came to 10.7.

On to “TCACAAATGTATTATACACACAAGTTTTCTTTAATA [CACACA_site4107]”, for which the “gcPBM binding intensity (ln)” value came out at 9.71.

Take “TTTAAATCGTTAAAAACACACAAAAAAAATCAATTA [CACACA_site2519]”: the “gcPBM binding intensity (ln)” value was 9.59.

Consider “GTACCTATTTCATACACACACACACCCAAACAAACA [CACACA_site976]”, for which the “gcPBM binding intensity (ln)” value worked out at 10.5.

Regarding “TTTTTTTTAATTGTGATACGTATATTATTTAATGAT [CACACA_negctrl_site38]”, the “gcPBM binding intensity (ln)” value was determined as 9.59.

“ATGATATATAGACACACACACATATTTATATACATT [CACACA_site6404]”: the “gcPBM binding intensity (ln)” value stood at 10.9.

“CAAGCACACGGACACACACACACACGCGCACGCACA [CACACA_site6307]”: the “gcPBM binding intensity (ln)” value turned out to be 11.3.

Take “TATTAATTAAACCATACACACATAATTTTTTTATAA [CACACA_site843]”: the “gcPBM binding intensity (ln)” value worked out at 9.85.

Regarding “TTAACAAAGAAACACACACACACACCCAAAAAAAAA [CACACA_site516]”, the “gcPBM binding intensity (ln)” value amounted to 10.6.

As to “AAATTGAGACAACAGGTGCATATAAATATACAGTGT [GTGCAC_site9634]”, the “gcPBM binding intensity (ln)” value stood at 9.79.

For the sequence “ATATTAAACAGACACACACACATATATTTATTTATA [CACACA_site7564]”, the “gcPBM binding intensity (ln)” value was found to be 10.4.

Regarding “AAAAGAGAAATGGGCACACACACACCCATTATATAT [CACACA_site1530]”, the “gcPBM binding intensity (ln)” value was 10.2.

Take “TTTTTATAATGATACATATATTATTTTATTCTTAAT [CACACA_negctrl_site124]”: the “gcPBM binding intensity (ln)” value came to 9.54.

For “ATCAAATAGAGACACACACACCTAAACATAAAAGAA [CACACA_site7321]”, the “gcPBM binding intensity (ln)” value came out at 10.6.

On to “AATGATCATATATACACACACACAAAAAAAAAAAAA [CACACA_site4009]”, for which the “gcPBM binding intensity (ln)” value was determined as 11.2.

“TTCTAATATATGCATACACACAAATGTGAATATACA [CACACA_site2142]”: the “gcPBM binding intensity (ln)” value stood at 9.83.

For the sequence “AAGGCAAACAAACACACACACATATATACATATATA [CACACA_site2122]”, the “gcPBM binding intensity (ln)” value was found to be 10.4.

In the case of “AAATGAATAAAATTTATTTATAAAAGAAAAATCACA [GTGCAC_negctrl_site225]”, the “gcPBM binding intensity (ln)” value was 9.57.

Consider “TAGATACAGAAACACACACACACATACATATATACA [CACACA_site3437]”, for which the “gcPBM binding intensity (ln)” value turned out to be 10.6.

Consider “AATATATATTAAATATGTACTTATTTTTTGGTTGCT [XGTACX_site3613]”, for which the “gcPBM binding intensity (ln)” value was found to be 9.63.

Turning to “AAAACTATAAAAATTTTACACACTGTTTTTAAATAA [CACACA_site3667]”, the “gcPBM binding intensity (ln)” value came to 9.57.

In the case of “ATCGGTAATATTAACACACACATTTATTTATATTTA [CACACA_site6638]”, the “gcPBM binding intensity (ln)” value is 10.1.

With “AATACACGCAGACACACACACACACGCACATATATA [CACACA_site6447]”, the “gcPBM binding intensity (ln)” value came out at 10.8.

Consider “TATAAAAATAAGCACACACACAAATATAGATTTATT [CACACA_site6558]”, for which the “gcPBM binding intensity (ln)” value worked out at 11.3.

Turning to “AGAAAGAAAGAATACACACACACATATATATATATC [CACACA_site3744]”, the “gcPBM binding intensity (ln)” value came to 11.5.

On to “TTTTGAATATGGATCTTATATATATTAAATAAATAA [CACACA_negctrl_site344]”, for which the “gcPBM binding intensity (ln)” value was 9.09.

As for “TTAAAAATAAAAAATACACACTCTAGTCCATGTAAC [CACACA_site3640]”, the “gcPBM binding intensity (ln)” value amounted to 10.1.

With “ATAAAGAAATAAAGTTGTACATTATATATATATATA [XGTACX_site7729]”, the “gcPBM binding intensity (ln)” value is 9.61.

Take “TTTTATAAAAACAAAAACAAAGGCACTTTCTAAAGA [XGTACX_negctrl_site130]”: the “gcPBM binding intensity (ln)” value turned out to be 9.58.

Take “AATATAAAAATGTTTACACACACACGGAAATATATT [CACACA_site7226]”: the “gcPBM binding intensity (ln)” value stood at 10.3.

With “AAAAAAAATATCTATGCATGTAATATTATGATATTG [TGCATGCA_site546]”, the “gcPBM binding intensity (ln)” value amounted to 9.58.

Take “CTCCATATTAGACACACACACAAATGAAAAAAATAT [CACACA_site7420]”: the “gcPBM binding intensity (ln)” value was found to be 10.2.

Turning to “AATGAACAGACGAGCACACACACACCCATATATATA [CACACA_site1018]”, the “gcPBM binding intensity (ln)” value is 10.9.

For the sequence “TATAAAATACTGTATCGATGGGGGAGGGCGCAGGGG [TGCATGCA_negctrl_site250]”, the “gcPBM binding intensity (ln)” value amounted to 10.9.

Regarding “TGTATTAATAAAAATACACACATCATATTATATAAA [CACACA_site3534]”, the “gcPBM binding intensity (ln)” value stood at 9.73.

For “CATACATATAAACACACACACACACCCACCCACAAA [CACACA_site8059]”, the “gcPBM binding intensity (ln)” value was found to be 10.6.

With “TAATAAATAAGACACACACACATATATATATATTAT [CACACA_site1389]”, the “gcPBM binding intensity (ln)” value came out at 10.3.

Take “TCATTTCACAGACACACACACACAAGATATTTCCTT [CACACA_site7774]”: the “gcPBM binding intensity (ln)” value amounted to 11.1.

As to “TATTTTGTTCTTTCCACACACAAATACAGATATTGT [CACACA_site6097]”, the “gcPBM binding intensity (ln)” value amounted to 10.1.

Turning to “TTACTCAAACAAACAAAAAAAAAAAAAAAAAAAAAA [TGCATGCA_negctrl_site457]”, the “gcPBM binding intensity (ln)” value is 8.89.

For “TTTCAAAAAAATAATGTGCACATTAGAAAATAAATA [GTGCAC_site9416]”, the “gcPBM binding intensity (ln)” value is 9.78.

Consider “TTATTTATTTATTATAGTTCACTTGAAAATACAAGA [CACACA_negctrl_site1480]”, for which the “gcPBM binding intensity (ln)” value was 9.38.

On to “ACGCACGAAATAAATACATGCATATTGTAAAAATTA [TGCATGCA_site310]”, for which the “gcPBM binding intensity (ln)” value stood at 9.48.

As to “AATACACGCAAACACACACACACACCCACATATATA [CACACA_site638]”, the “gcPBM binding intensity (ln)” value is 10.8.

On to “TATACAGATATATATACACACATATATATAAATACA [CACACA_site4383]”, for which the “gcPBM binding intensity (ln)” value was determined as 9.97.

On to “AATATTCGTAATTGATGTACTTGTAATTCATACATT [XGTACX_site8314]”, for which the “gcPBM binding intensity (ln)” value was 9.67.

For “AATATAAATAAAAACACACACACACCGATATATATA [CACACA_site5283]”, the “gcPBM binding intensity (ln)” value came out at 10.8.

Turning to “AATAAGTAACAAAATACACACATATATATAATTATA [CACACA_site1837]”, the “gcPBM binding intensity (ln)” value amounted to 10.1.

For the sequence “AAGAAAAAAAAAAAAACACACATATATATATATATA [CACACA_site2027]”, the “gcPBM binding intensity (ln)” value came out at 10.2.

For the sequence “AAAATACACGCATACACACACACACCCACCCATATA [CACACA_site639]”, the “gcPBM binding intensity (ln)” value stood at 11.5.

For the sequence “TATTTATATTTATATACACACATACATATTTATATT [CACACA_site6535]”, the “gcPBM binding intensity (ln)” value came out at 9.93.

As to “TATTTATAGATATATACACACATATTTATATTTATA [CACACA_site6441]”, the “gcPBM binding intensity (ln)” value turned out to be 9.78.

“TACATCTGTAATGTGTGTACATATATGTATATATTT [XGTACX_site1805]”: the “gcPBM binding intensity (ln)” value was 9.87.

As to “TACTTACATATAATAACACACAAGAAAAAAATAAAA [CACACA_site1033]”, the “gcPBM binding intensity (ln)” value was 9.83.

Consider “AAATGGGTTTATTTAACACACAAAAGAAAAAATATA [CACACA_site1938]”, for which the “gcPBM binding intensity (ln)” value came out at 9.77.
